Bfl-1 A1 inh: caspase 3/7 activation in MEF A1-2A-BIM cells, primary screen, A1 inhibitor project, cell-based, luminescence, HTS; Caspase-Glo 3/7 luminescence, 3 h; percent of clofoctol response, vehicle zero; caspase activation, % (concentration not given with the values); hit rate 0.066% among 330,000;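 active = over half of replicate activation scores above 10%, or exactly half above 10 with the replicate mean above 10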
AHR activator: AHR activators, primary screen, cell-based, luminescence, luciferase reporter, human; Aryl hydrocarbon receptor (Homo sapiens), P35869; AHR-responsive luciferase reporter cells; activation, % at 5 µM; hit rate 2.5% among 320,000; AID 2796, 2010; in the data active = activation above about 47%
Efflux pump mplx: inhibitors of Candida efflux pumps in yeast, primary screen, S. cerevisiae, Nile Red, multiplex; S. cerevisiae Candida pump triplex; inhibition, % at 10 µM; hit rate 0.44% among 330,000; AID 485275, 2010;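 active = plate passing quality check with inhibition over a set limit, or well fluorescence over plate mean plus 4 SD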;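 also: Nile Red retained in pooled yeast measured as flow cytometry median fluorescence; higher means more Nile Red kept so more efflux inhibition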
Mot1-301 SUMO: yeast Mot1-301 growth rescue at high temperature, primary screen, SUMOylation pathway inhibitor project, S. cerevisiae, ATP luminescence, 38.5C; S. cerevisiae Mot1-301 growth rescue; percent above DMSO median, 100 means doubled; growth rescue, % at 18.8 µM; hit rate 1% among 320,000;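 active = every valid replicate shows activation above 250% relative to neutral control wells; inactive = the rest, any valid replicate at or below 250%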
ALR H2O2 inh: inhibitors of human ALR sulfhydryl oxidase, primary screen, biochemical, H2O2 detection, HRP-luminol luminescence, single point. purified ALR, DTT oxidation. inhibition, % (concentration not given with the values). hit rate 3.8% among 290,000. AID 485317, 2010;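 active = mean replicate inhibition above about 79%, with every replicate also reaching it, limit read from the data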
VLA-4 inh: inhibition in human VLA-4 binding assay, primary screen, VLA-4 allosteric modulator project, MLPCN library, flow cytometry, VLA-4 expressing cells | hit rate 0.2% among 330,000 | inhibition, % (about 7 µM as worked out from the volumes in the protocol) | Integrin alpha-4 (Homo sapiens), P13612 | ligand binding flow cytometry; in the data active = inhibition above about 50%
Target sequence (P13612 whole entry, looked up): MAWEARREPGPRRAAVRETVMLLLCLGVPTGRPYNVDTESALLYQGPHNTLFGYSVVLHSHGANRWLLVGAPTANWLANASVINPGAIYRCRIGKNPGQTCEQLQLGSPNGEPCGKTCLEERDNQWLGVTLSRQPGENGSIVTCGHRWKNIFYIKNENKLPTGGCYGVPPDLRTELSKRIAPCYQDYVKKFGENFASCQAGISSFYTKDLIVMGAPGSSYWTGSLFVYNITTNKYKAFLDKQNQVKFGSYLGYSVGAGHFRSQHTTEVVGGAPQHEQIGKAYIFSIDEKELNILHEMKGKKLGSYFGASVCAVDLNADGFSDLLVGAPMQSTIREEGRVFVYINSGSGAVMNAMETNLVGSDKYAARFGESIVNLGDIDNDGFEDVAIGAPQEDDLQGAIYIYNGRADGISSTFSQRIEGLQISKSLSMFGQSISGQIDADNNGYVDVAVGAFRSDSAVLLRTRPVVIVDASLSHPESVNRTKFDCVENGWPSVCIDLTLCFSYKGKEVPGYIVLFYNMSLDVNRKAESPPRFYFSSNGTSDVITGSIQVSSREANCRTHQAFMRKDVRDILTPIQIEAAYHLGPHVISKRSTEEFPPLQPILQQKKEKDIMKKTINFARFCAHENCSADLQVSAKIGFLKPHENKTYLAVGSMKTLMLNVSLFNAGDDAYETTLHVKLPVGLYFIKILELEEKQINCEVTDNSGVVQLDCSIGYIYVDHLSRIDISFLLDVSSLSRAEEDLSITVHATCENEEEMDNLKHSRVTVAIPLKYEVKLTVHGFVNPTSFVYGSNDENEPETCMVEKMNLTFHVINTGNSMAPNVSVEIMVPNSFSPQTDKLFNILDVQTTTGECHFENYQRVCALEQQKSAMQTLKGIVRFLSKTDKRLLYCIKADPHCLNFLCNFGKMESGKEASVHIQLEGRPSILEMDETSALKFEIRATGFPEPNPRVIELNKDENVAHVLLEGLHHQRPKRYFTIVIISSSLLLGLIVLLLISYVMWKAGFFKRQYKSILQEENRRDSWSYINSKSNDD
Numbers stand for hits; - = inactive; . = no result shown. A selection: hits, their analogues and other compounds. The true share with any hit is near 7.2%.

SMILES	Bfl-1 A1 inh	AHR activator	Efflux pump mplx	Mot1-301 SUMO	ALR H2O2 inh	VLA-4 inh
N/C(=N\O)c1ccc(Oc2ccccc2Cl)c([N+](=O)[O-])c1	-	-	-	-	98	-
CCOc1ccc(NC(=O)C(C)N2C(=O)c3ccccc3S2(=O)=O)cc1 (centres undefined)	-	-	-	-	-	-
NC(=O)COc1ccccc1C(=O)O	-	-	-	-	87.4	-
Cc1ccccc1N(CC(=O)Nc1ccc(F)cc1)S(C)(=O)=O	-	69	-	-	-	-
Cn1ccc(O)c(C#N)c1=O	-	-	-	-	-	-
CCOc1ccc(N2C(=O)c3cccnc3C2=O)cc1	-	-	-	-	-	-
COc1cccc(C(=O)Nc2ccccc2N2CCCC2)c1	-	-	-	-	98	-
O=C(Nc1ccccc1C(=O)Nc1ccc(F)cc1)c1ccco1	-	172.1	-	-	-	-
CCOc1ccc(N2CC(C(=O)NCCN3C(=O)S/C(=C\c4ccc(OC)c(OC)c4)C3=O)CC2=O)cc1 (centres undefined)	-	-	-	-	-	-
COC(=O)c1nc(N)sc1C	-	-	-	-	-	-
O=C(CN(Cc1ccco1)C(=O)CNS(=O)(=O)c1ccc(F)cc1)NCc1ccccc1	-	-	-	298.3	-	-
CC(C)c1ccc(NC(=O)Cc2c(C(=O)O)n(C)c3ccccc23)cc1	-	-	-	-	97	-
COc1ccc(-c2csc(=Nc3ccccc3)n2CCO)cc1	-	-	-	-	97	-
O=c1c2ccccc2nc2n1C(CBr)CS2 (centres undefined)	-	-	-	-	-	-
CN1CCN(C(=O)c2ccc(CSc3nc4ccncc4n3Cc3ccc(F)cc3)cc2)CC1	-	-	-	-	-	-
c1ccc(Nc2cccc(Nc3ccccc3)n2)cc1	-	-	-	-	98.7	-
O=C(CN1CCN(c2ncccn2)CC1)NCc1ccccc1	-	-	-	-	-	-
COc1ccc(CCC(=O)N2CCCC(Nc3ccccc3)C2)cc1OC (centres undefined)	-	-	-	-	98	-
O=[N+]([O-])c1ccccc1S(=O)(=O)Nc1cccc(-c2ccc3nncn3n2)c1	-	-	-	-	-	-
Nc1ccccc1C(=O)NCCCN1CCN(c2cccc(Cl)c2)CC1	-	-	-	-	-	-
O=C(O)CSc1c2ccccc2cc2ccccc12	-	-	-	-	99	-
CC(C)(C)c1ccc(C(=O)Oc2ccccc2CCC(=O)O)cc1	-	-	-	-	90.8	-
O=c1[nH]c(/C=C/c2ccccc2Cl)c([N+](=O)[O-])c(=O)[nH]1	-	.	-	-	-	-
CC(=O)N1CCC2(CC1)NC(=O)N(c1ccccc1)N2	-	-	-	-	98	-
O=C(CSc1nc2ccccc2c(=O)n1-c1ccc(F)cc1)Nc1ccc(N2CCOCC2)cc1	-	-	-	-	-	-
SMILES	Bfl-1 A1 inh	AHR activator	Efflux pump mplx	Mot1-301 SUMO	ALR H2O2 inh	VLA-4 inh
C/C(=N\Nc1cccc([N+](=O)[O-])c1)c1cc2ccccc2o1	-	-	-	-	-	-
COc1ccc(CS(=O)c2nc(C)cc(C)c2S(C)(=O)=O)cc1 (centres undefined)	-	-	-	-	-	-
Cn1cc(S(=O)(=O)N2CCc3ccccc32)cc1C(=O)NC(C)(C)C	-	-	-	-	-	-
CCOC(Cn1ccc(=O)[nH]c1=O)OCC	-	-	-	-	-	-
NS(=O)(=O)c1ccc(-c2ccc(/C=C3\C(=O)Nc4ccccc43)o2)cc1	-	74.1	-	-	-	-
COc1ccc(/C=N/Nc2ccccn2)c(OC)c1OC	-	-	-	-	99	-
CCOc1ccc(Nc2ncnc3ccc([N+](=O)[O-])cc23)cc1	-	50	-	-	-	-
Cc1ccccc1C(=O)Oc1ccccc1N1C(=O)C2CC=CCC2C1=O (centres undefined)	-	75	-	-	.	-
O=C(Nc1ccccc1)Nc1ccccc1Br	-	-	-	-	-	-
CCN(CC(=O)Nc1c(F)cccc1F)C(=O)/C=C/c1ccc(C)cc1	12	-	-	-	.	-
Oc1ccc(-c2csc(Nc3cccc4ccccc34)n2)cc1O	-	52	-	-	-	-
CC(=O)N1CCN(c2ccc(NC(=O)c3ccccc3)cc2)CC1	-	-	-	-	-	-
Cc1ccc(C(C)C)cc1OCCCCN1CCCC1	-	-	-	320	.	-
COc1cccc(OC)c1C(=O)Nc1ccc(CN2CCCCC2)cc1	-	-	-	-	.	-
CCC(c1nnnn1Cc1ccc(F)cc1)N(CCCO)Cc1cc2cc3c(cc2[nH]c1=O)OCO3 (centres undefined)	-	73	-	-	.	-
CCc1[nH]nc(C(=O)N2CCCC(Nc3ccc(C(C)C)cc3)C2)c1C (centres undefined)	-	-	-	-	95.0	-
O=C(CN1CCCCC1)Nc1ccccc1	-	-	-	-	.	-
Cc1nnc(SCC(=O)Nc2ccc(C(N)=O)cc2)n1-c1ccccc1	-	-	-	-	-	-
Cc1ccccc1NC(=O)/C(=C/c1cccs1)NC(=O)c1ccco1	-	-	-	-	-	-
C[C@@H]1NC(=O)N(CCCn2ccnc2)C1=O	-	-	-	-	-	-
CC(=O)NC(CC(=O)OCC(=O)N1CCN(S(=O)(=O)c2ccc(C)cc2C)CC1)c1ccccc1 (centres undefined)	-	-	-	-	-	-
CCOc1ccccc1C(=O)N1CCN=C1SCc1cccnc1	-	-	-	-	99	-
Cn1c(SCC(=O)c2ccccc2)nnc1-c1cccs1	-	-	-	-	-	-
O=C(NCCN1CCOCC1)c1cccn2c(=O)c3c4c(sc3nc12)CCCC4	-	54	-	-	.	-
Cc1nn(-c2cc(N3CCCCC3)ccc2N)c(=O)c2ccccc12	-	-	-	-	99	-
O=C(CSc1nnc(-c2ccccn2)o1)Nc1ccccc1F	-	-	-	-	-	-
COc1cccc(C(=O)NCCN2CCN(c3ccc(Cl)cc3)CC2)c1	-	-	-	-	-	-

From PubChem
